Assay results published in PubChem BioAssay (Tox21).
Where “and” joins values, the source holds several entries; their conditions need not be identical. Equal values may be shown once. Records with an inconclusive call do not appear. A structure can be active in one record and inactive in another. Calls of active or inactive are those of the source. Unless noted, the call rests on the fitted dose curve; in most records, active means well fitted curve in the direction sought with a large enough effect in the repeat runs; inconclusive means weak or mixed curves; inactive means no such curve, though single readings can be large; an effect the other way counts as inactive or inconclusive.

Columns and labels:
[1] = biological target: Progesterone receptor (Homo sapiens) (UniProt P06401); experiment: qHTS assay to identify small molecule agonists of the progesterone receptor (PR) signaling pathway (AID 1346784; calls by dose curve; further: nearly all actives have a fitted effect of over 30% in size)
Sequence of Progesterone receptor (Homo sapiens) (P06401 whole entry, looked up): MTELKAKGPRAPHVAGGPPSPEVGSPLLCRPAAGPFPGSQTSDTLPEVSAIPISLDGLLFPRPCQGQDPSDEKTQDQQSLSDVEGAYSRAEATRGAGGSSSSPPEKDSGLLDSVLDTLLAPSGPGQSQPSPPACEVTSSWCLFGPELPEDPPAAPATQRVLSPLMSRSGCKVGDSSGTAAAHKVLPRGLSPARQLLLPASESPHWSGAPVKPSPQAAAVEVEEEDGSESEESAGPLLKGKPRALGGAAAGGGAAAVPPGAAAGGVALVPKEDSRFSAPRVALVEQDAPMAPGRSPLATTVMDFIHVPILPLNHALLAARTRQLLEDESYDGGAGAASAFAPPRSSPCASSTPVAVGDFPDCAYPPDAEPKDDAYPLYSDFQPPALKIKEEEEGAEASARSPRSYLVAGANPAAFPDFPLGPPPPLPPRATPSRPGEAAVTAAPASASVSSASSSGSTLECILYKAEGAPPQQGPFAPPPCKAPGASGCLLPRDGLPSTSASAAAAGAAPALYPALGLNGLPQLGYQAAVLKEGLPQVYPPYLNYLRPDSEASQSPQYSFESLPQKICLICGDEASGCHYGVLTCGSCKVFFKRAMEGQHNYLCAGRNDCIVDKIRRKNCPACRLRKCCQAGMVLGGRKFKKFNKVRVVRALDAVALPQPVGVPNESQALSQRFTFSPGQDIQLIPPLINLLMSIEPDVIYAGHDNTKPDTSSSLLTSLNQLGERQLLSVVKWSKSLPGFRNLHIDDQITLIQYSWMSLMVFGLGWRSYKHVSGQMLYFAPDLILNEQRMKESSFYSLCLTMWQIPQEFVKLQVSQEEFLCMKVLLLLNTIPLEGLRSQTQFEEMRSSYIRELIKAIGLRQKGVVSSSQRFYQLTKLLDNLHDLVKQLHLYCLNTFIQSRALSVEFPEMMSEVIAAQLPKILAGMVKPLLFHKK
Summary of the method: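 PR-UAS-bla HEK 293T cells carrying a UAS-driven beta-lactamase reporter were seeded in medium with 2% charcoal-stripped FBS, preincubated 6 hr at 37C, then exposed to compounds in DMSO for 16 hr; agonism was read by LiveBLAzer B/G FRET fluorescence.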

[2] = biological target: Progesterone receptor (Homo sapiens) (UniProt P06401); experiment: qHTS assay to identify small molecule antagonists of the progesterone receptor (PR) signaling pathway (AID 1346795; active means well fitted inhibition curve with a large enough effect in the signal ratio in the repeat runs, not every such curve was filed as active; the % refers to the signal ratio; further: potency means the concentration at half of the fitted maximal effect)
Summary of the method: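 PR-UAS-bla HEK293T cells carrying a UAS-driven beta-lactamase reporter were plated in medium with 2% charcoal-stripped FBS and rested 6 hr at 37C. Compounds were added with 1 nM R5020 (final) for 16 hr, then FRET substrate loaded 2 hr at room temperature.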

[3] = qHTS assay to identify small molecule antagonists of the progesterone receptor (PR) signaling pathway - cell viability counter screen (AID 1346798); further: series mostly up to about 92 µM; nearly all actives have a fitted effect of over 50% in size
Summary of the method: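 PR-UAS-bla HEK293T cells in medium with 2% charcoal-stripped FBS were treated with compounds plus R5020 for 16 hr at 37C. Cell viability was then read by CellTiter-Glo luminescence after 30 min at room temperature in the same wells.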

[4] = qHTS assay to identify small molecule agonists of the progesterone receptor (PR) signaling pathway - cell viability counter screen (AID 1346799; calls by dose curve; further: nearly all actives have a fitted effect of over 45% in size)
Summary of the method: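 PR-UAS-bla HEK293T cells, 3,000 per well in medium with 2% charcoal-stripped FBS, were preincubated 6 hr at 37C, then exposed to compounds for 16 hr; viability was read as CellTiter-Glo luminescence after 30 min at room temperature.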

[5] = qHTS assay to identify small molecule antagonists of the TGF-beta/Smad signaling pathway - cell viability counter screen (AID 1346824); further: nearly all actives have a fitted effect of over 50% in size
Summary of the method: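 SBE-bla HEK 293T cells were plated overnight at 37 C, then given compounds in DMSO plus TGF-beta1 (added as 0.25 ng/mL solution) for 5 hr. After the bla read, CellTiter-Glo was added to the same wells and luminescence read after 30 min at room temperature.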

[6] = qHTS assay to identify small molecule agonists of the TGF-beta/Smad signaling pathway - cell viability counter screen (AID 1346829); further: top concentration of the series differs between compounds; nearly all actives have a fitted effect of over 45% in size
Summary of the method: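 Luminescence from CellTiter-Glo, read after a 30 min room-temperature incubation, gives cell viability of SBE-bla HEK 293T cells treated 5 hr with compounds at 37 C.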

[7] = qHTS assay to identify small molecule agonists of the TGF-beta/Smad signaling pathway (AID 1346859; active means well fitted activation curve with a large enough effect in the signal ratio in the repeat runs, not every such curve was filed as active; the % refers to the signal ratio; further: series mostly up to about 77 µM)
Summary of the method: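 HEK 293T cells stably carrying a beta-lactamase reporter driven by the Smad binding element were seeded overnight, exposed to DMSO-dissolved compounds for 5 hr at 37 C, 5% CO2, then loaded with FRET substrate for 2 hr at room temperature.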

[8] = biological target: Thyrotropin-releasing hormone receptor (Homo sapiens) (UniProt P34981); experiment: qHTS assay to identify small molecule antagonists of the thyrotropin-releasing hormone receptor (TRHR) signaling pathway (AID 1346877; active means well fitted inhibition curve with a large enough effect in the repeat runs, not every such curve was filed as active; further: series mostly up to about 51 µM)
Sequence of Thyrotropin-releasing hormone receptor (Homo sapiens) (P34981 whole entry, looked up): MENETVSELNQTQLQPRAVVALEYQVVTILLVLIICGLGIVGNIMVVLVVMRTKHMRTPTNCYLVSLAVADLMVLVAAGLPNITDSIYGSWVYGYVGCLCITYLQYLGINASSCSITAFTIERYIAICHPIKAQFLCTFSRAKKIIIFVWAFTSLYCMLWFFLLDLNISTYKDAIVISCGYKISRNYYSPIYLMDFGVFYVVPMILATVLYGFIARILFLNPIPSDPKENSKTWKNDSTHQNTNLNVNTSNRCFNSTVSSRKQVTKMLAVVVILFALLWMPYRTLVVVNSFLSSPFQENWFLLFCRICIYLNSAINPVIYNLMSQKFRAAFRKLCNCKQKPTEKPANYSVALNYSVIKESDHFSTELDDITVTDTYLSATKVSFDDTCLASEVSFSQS
Summary of the method: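 Antagonist mode: after a 5 min room-temperature compound exposure, cells were stimulated with 1 nM (final) TRH. Dye-loaded TRHR-HEK293 cells were used, and calcium-dependent fluorescence was followed for 3 min, with 15-point titrations run in triplicate.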

[9] = biological target: Thyrotropin-releasing hormone receptor (Homo sapiens) (UniProt P34981); experiment: qHTS assay to identify small molecule agonists of the thyrotropin-releasing hormone receptor (TRHR) signaling pathway (AID 1346891; calls by dose curve; further: series mostly up to about 58 µM)
Summary of the method: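 TRHR-expressing HEK293 cells were plated 18 h at 37 °C/5% CO2, loaded with calcium dye 2 h at 37 °C, then given compound in DMSO; fluorescence was read kinetically for 3 min at 1 s intervals.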

[10] = Human pregnane X receptor (PXR) small molecule agonists, qHTS cell viability counter screen (AID 1346977); further: nearly all actives have a fitted effect of over 50% in size; further: potency means the concentration at half of the fitted maximal effect
Summary of the method: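 PXR-Luc HepG2 cells in medium with 5% charcoal-stripped FBS were pre-incubated 5hr, then exposed to compounds for 24hr at 37C. Viability was read in the same wells by CellTiter-Fluor fluorescence, reagent added after 23hr with a 1hr incubation.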

[11] = Caspase-3/7 induction in HepG2 cells by small molecules, qHTS assay (AID 1346978); further: nearly all actives have a fitted effect of over 15% in size; further: potency means the concentration at half of the fitted maximal effect
Summary of the method: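 Wild-type HepG2 cells (2,000/well) were settled 5 h at 37 C, 5% CO2, then exposed to compounds in DMSO for 17 h. Caspase-3/7 activity was read by luminescence 30 min after adding Caspase-Glo 3/7 reagent at room temperature.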

[12] = Caspase-3/7 induction in CHO-K1 cells by small molecules, qHTS cell viability counter screen (AID 1346979); further: nearly all actives have a fitted effect of over 35% in size
Summary of the method: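 Wild-type CHO-K1 cells were seeded at 1,500 per well, rested 5hr at 37 C, then exposed to compounds in DMSO. After 16hr, CellTiter-Fluor reagent was added and fluorescence read 1hr later as the viability measure.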

[13] = Caspase-3/7 induction in CHO-K1 cells by small molecules, qHTS assay (AID 1346980); further: nearly all actives have a fitted effect of over 15% in size
Summary of the method: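 Wild-type cells were seeded at 1,500 per well and settled 5 hr at 37 C, 5% CO2, then exposed to DMSO-dissolved compounds for 17 hr. Caspase-Glo 3/7 reagent was added, and luminescence was read after 30min at room temperature.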

[14] = Caspase-3/7 induction in HepG2 cells by small molecules, qHTS cell viability counter screen (AID 1346981); further: nearly all actives have a fitted effect of over 30% in size; further: potency means the concentration at half of the fitted maximal effect
Summary of the method: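 CellTiter-Fluor fluorescence measured viability in the same wells used for Caspase-Glo 3/7. HepG2 (wild type) at 2,000 cells/well were pre-incubated 5 hr, dosed, and given reagent at 16 hr, with 1 hr further at 37C.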

[15] = biological target: Nuclear receptor subfamily 1 group I member 2 (Homo sapiens) (UniProt O75469); experiment: Human pregnane X receptor (PXR) small molecule agonists, qHTS assay (AID 1346982); further: nearly all actives have a fitted effect of over 35% in size; further: potency means the concentration at half of the fitted maximal effect
Sequence of Nuclear receptor subfamily 1 group I member 2 (Homo sapiens) (O75469 whole entry, looked up): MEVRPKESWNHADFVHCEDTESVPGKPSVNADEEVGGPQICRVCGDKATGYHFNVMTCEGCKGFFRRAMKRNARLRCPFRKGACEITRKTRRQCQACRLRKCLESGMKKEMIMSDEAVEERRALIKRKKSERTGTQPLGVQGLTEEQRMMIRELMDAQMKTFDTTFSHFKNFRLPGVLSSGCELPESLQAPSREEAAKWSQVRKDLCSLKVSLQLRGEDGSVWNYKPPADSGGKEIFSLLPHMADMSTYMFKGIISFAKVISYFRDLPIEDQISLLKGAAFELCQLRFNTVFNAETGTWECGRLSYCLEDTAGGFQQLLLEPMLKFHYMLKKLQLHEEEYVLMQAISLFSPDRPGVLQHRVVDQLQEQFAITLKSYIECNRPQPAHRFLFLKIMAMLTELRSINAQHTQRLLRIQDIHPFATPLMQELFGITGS
Summary of the method: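 Agonist mode: luminescence from ONE-Glo after 24 h compound exposure at 37C in HepG2 cells carrying hPXR-responsive CYP3A4 luciferase, plated in charcoal-stripped serum medium 5 h beforehand.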

[16] = biological target: Acetylcholinesterase (Homo sapiens) (UniProt P22303); experiment: Acetylcholinesterase (AChE) small molecule antagonists: colormetric cell-based qHTS assay (AID 1347395; calls by dose curve; further: nearly all actives have a fitted effect of over 30% in size; further: potency means the concentration at half of the fitted maximal effect)
Sequence of Acetylcholinesterase (Homo sapiens) (P22303 whole entry, looked up): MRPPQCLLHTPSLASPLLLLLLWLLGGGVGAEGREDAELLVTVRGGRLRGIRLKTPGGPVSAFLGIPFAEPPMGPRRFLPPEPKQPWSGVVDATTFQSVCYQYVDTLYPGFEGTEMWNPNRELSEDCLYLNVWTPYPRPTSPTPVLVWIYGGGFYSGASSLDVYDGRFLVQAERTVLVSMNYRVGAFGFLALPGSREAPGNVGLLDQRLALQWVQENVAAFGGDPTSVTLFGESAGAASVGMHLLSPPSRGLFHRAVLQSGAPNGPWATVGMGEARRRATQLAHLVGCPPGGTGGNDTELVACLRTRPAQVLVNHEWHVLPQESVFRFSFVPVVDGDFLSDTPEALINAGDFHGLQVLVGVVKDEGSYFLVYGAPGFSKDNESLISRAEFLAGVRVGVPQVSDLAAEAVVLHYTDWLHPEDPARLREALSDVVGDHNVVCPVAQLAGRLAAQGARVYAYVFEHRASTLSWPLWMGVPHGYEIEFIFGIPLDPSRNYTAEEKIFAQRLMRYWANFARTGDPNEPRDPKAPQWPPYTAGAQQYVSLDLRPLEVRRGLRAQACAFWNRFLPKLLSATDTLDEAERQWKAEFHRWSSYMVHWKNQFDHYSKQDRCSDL
Summary of the method: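 SH-SY5Y cells, plated overnight at 37 C, were exposed to compounds for 30 min at 37 C and 5% CO2. Acetylthiocholine plus DTNB was then added, and thiocholine from endogenous AChE was quantified colorimetrically after 90 min at 37 C.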

[17] = biological target: Acetylcholinesterase (Homo sapiens) (UniProt P22303); experiment: Acetylcholinesterase (AChE) small molecule antagonists: enzyme-based qHTS assay (AID 1347397; calls by dose curve; further: nearly all actives have a fitted effect of over 55% in size; further: potency means the concentration at half of the fitted maximal effect); details: Potency: AChE enzyme activity inhibition
Summary of the method: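 Tox21 library chemicals are tested in qHTS format against recombinant human AChE. The enzyme, dispensed at 50 mU/mL, sits with compound for 30 min at room temperature. A DTNB–acetylthiocholine cocktail follows, and colour is read after 10 min.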

Measured: Potency

c1ccc(C2CO2)cc1 (stereo not given)
inactive: all assays above

CNC(=O)Oc1cccc2c1OC(C)(C)C2
active: [16] 726 nM and 89.4 nM | [17] 726 nM and 200 nM
not listed: [12]
inactive: all other assays above

CNC(=O)CSP(=S)(OC)OC
62.8 µM (active) and inactive: [15]
not listed: [12]
inactive: all other assays above

Clc1ccc(C(Cl)(Cl)Cl)cc1
inactive: all assays above

O=P(OCCCl)(OCCCl)OCCCl
inactive and 19.3 µM (active): [15]
not listed: [12]
inactive: all other assays above

CCCCCCCCCc1ccc(O)cc1
active: [2] 27.6 µM and 61.1 µM | [10] 61.1 µM | [11] 61.8 µM and 27.3 µM | [14] 43.3 µM | [15] 61.8 µM and 61.1 µM
not listed: [12] | [13] | [17]
inactive: all other assays above

N#CC(c1ccccc1)c1ccccc1
inactive: all assays above

O=C(O)CF
inactive: all assays above
